Measured values published in PubChem BioAssay (NCATS).
Records with an inconclusive call do not appear. Active and inactive are the calls of the source. Unless noted, the call rests on the fitted dose curve; in most records, active means well fitted curve in the direction sought with a large enough effect; inconclusive means small, poorly fitted or top-dose-only effect, or another doubt; inactive means no such curve, though single readings can be large; an effect the other way counts as inactive or inconclusive.

Legend:
[1] = Viability counterscreen for antagonist of constitutive androstane receptor (CAR) against the NCATS DSHEA and TCM libraries (AID 1794837);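 further: compound exposure lasted 24 h before viability reading; 0% is about no effect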
Outline: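 Cells: HepG2 line carrying CYP2B6 reporter and hCAR, seeded and attached 5 h. Then pin-transferred test substances plus agonist CITCO at 48 uM final; 24 h incubation; fluorogenic viability reagent, 1 h.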

[2] = Viability counterscreen for agonist of constitutive androstane receptor (CAR) against the NCATS DSHEA and TCM libraries (AID 1794838);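 further: HepG2 cells with CYP2B6 reporter and hCAR plus 0.75 µM PK11195 antagonist; 0% is about no effect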
Outline: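 Cell health was measured as CellTiter-Fluor signal in HepG2-CYP2B6-hCAR cells treated for 24 h with substances alongside the hCAR antagonist PK11195 (0.75 uM final).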

[3] = HepG2 viability counterscreen (readout 2: ATP content) against the NCATS DSHEA and TCM libraries (AID 1794840); further: 0% is about no effect
Outline: (§1)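 Same wells read twice: first fluorescence from cleaved GF-AFC substrate (25 uM final, 30 min, 37C) for live-cell protease, then CellTiter-Glo luminescence after 30 min at room temperature for ATP. HepG2 cells were exposed ~24 h to substances.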

[4] = HepG2 viability counterscreen (readout 1: protease activity) against the NCATS DSHEA and TCM libraries (AID 1794841);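 further: cells exposed to compounds for about 24 h before the protease read; 0% is about no effect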
Outline: as §1

[5] = target: Cytochrome P450 3A4 (Homo sapiens) (UniProt P08684); experiment: qHTS for inhibitors of CYP3A4 against the NCATS DSHEA and TCM libraries (AID 1919971);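 further: on the % scale 0 is the no-effect control and ±100 the full control effect; inhibition lowers luminescence from luciferin made by CYP3A4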
Outline: (§2)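 Read-out is luminescence after P450-Glo detection (30 min, RT). Before that: 15 min compound–enzyme preincubation, then 30-45 min reaction with 1x NADPH regeneration solution, substrate concentration isoform-specific.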

[6] = target: Cytochrome P450 2D6 (Homo sapiens) (UniProt P10635); experiment: qHTS for inhibitors of CYP2D6 against the NCATS DSHEA and TCM libraries (AID 1919972); further: on the % scale 0 is the no-effect control and ±100 the full control effect
Outline: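 Luminescent P450-Glo read-out of CYP2D6 turnover of a luciferin substrate after NADPH-driven reaction of 30-45 min at room temperature. Compounds were first preincubated 15 min with enzyme at titrated concentrations; quinidine was the intraplate control.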

[7] = target: Cytochrome P450 2C9 (Homo sapiens) (UniProt P11712); experiment: qHTS for inhibitors of CYP2C9 against the NCATS DSHEA and TCM libraries (AID 1919973);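 further: luminogenic pro-luciferin CYP2C9 substrate turned into luciferin with NADPH regeneration; series mostly up to about 34 µM; on the % scale 0 is the no-effect control and ±100 the full control effect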
Outline: as §2

[8] = target: Cytochrome P450 2C19 (Homo sapiens) (UniProt P33261); experiment: qHTS for inhibitors of CYP2C19 against the NCATS DSHEA and TCM libraries (AID 1919974);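 further: luminescence from luciferin released by CYP2C19 oxidation of a pro-luciferin substrate; on the % scale 0 is the no-effect control and ±100 the full control effect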
Outline: as §2

[9] = KB-3-1 P-gp reporter qHTS against the NCATS DSHEA and TCM libraries (AID 1919975); further: 0% is about no effect
Outline: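 KB-3-1 parental line, 1536-well qHTS: cells seeded, ~4 h attachment, pintool compound addition, ~72 h at 37C, then CellTiter-Glo, 30 min RT, luminescence. Concentration-response format.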

[10] = target: Cytochrome P450 1A2 (Homo sapiens) (UniProt P05177); experiment: qHTS for inhibitors of CYPIA2 against the NCATS DSHEA and TCM libraries (AID 1919976);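 further: light from luciferin formed by CYP1A2 from a pro-luciferin substrate; series mostly up to about 37 µM; on the % scale 0 is the no-effect control and ±100 the full control effect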
Outline: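 CYP1A2 + luciferin substrate, 100 mM KPO4-type buffer; cmpd 15 min RT; 1x NADPH regen, 30-45 min RT dark; detection reagent 30 min RT; luminescence. Minus-enzyme wells as background; furafylline intraplate control.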

[11] = qHTS Counterscreen for compound interference against the NCATS DSHEA and TCM libraries (AID 1919978); conditions: firefly luciferase detection reagent interference, luminescence;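 further: compounds preincubated with 1 µM D-luciferin or buffer before detection reagent; % of control where 0% means no effect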
Outline: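 Compounds, titrated from 19.5 nM to 39.8 uM final, were pinned onto 1 uM D-luciferin or plain 100 mM potassium phosphate. After 15 min at room temperature, luciferin detection reagent was added for 30 min before the luminescence read.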

[12] = Dual reporter qHTS for agonist of Pregnane X Receptor (hPXR) against the NCATS DSHEA and TCM libraries: Fluorescence readout (AID 1920058); further: 0% is about no effect
Outline: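 HepG2 hPXR-Luc, 2000 cells/well, 5 h attach; cpds ~24 h, 37 °C/5% CO2; CellTiter-Fluor 1 h; fluor. Ex/Em 405/540 nm = viability.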

[13] = target: Nuclear receptor subfamily 1 group I member 2 (Homo sapiens) (UniProt O75469); experiment: Dual reporter qHTS for antagonist of Pregnane X Receptor (hPXR) against the NCATS DSHEA and TCM libraries: Luminescence Readout (AID 1920060); further: 0% is about no effect
Outline: (§3)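 Rifampicin-stimulated (2 uM final) hPXR-luciferase HepG2 cells were treated for 24 h with DSNP/TCM substances. Viability came from CellTiter-Fluor fluorescence, reporter activity from ONE-Glo luminescence.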

[14] = Dual reporter qHTS for antagonist of Pregnane X Receptor (hPXR) against the NCATS DSHEA and TCM libraries: Fluorescence Readout (AID 1920061); further: 0% is about no effect
Outline: as §3

[15] = Stat Signaling Pathway (AID 446; active means well fitted curve in either direction with a large enough effect, not every such curve was filed as active)
Outline: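 IL-6/STAT signaling read in ME-180 cells via an SIE beta-lactamase reporter. Stimulus was 40 pM IL-6 (its AC50) for 5 hrs, so both activation and inhibition register.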

[16] = target: Glucocorticoid receptor (Homo sapiens) (UniProt P04150); experiment: GR-GFP Redistribution (AID 450;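 active means compounds whose dose series gives a full or clear partial fitted curve of increased nuclear translocation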; further: potency means the concentration at half of the fitted maximal effect); conditions: U2OS GR-GFP nuclear translocation, laser cytometry, 2 h
[17] = target: Glucocorticoid receptor (Homo sapiens) (UniProt P04150); experiment: GR-EFC Redistribution (AID 451; calls by dose curve; further: potency means the concentration at half of the fitted maximal effect); conditions: CHO-K1 GR-EFC translocation, beta-gal luminescence, 2 h
Outline: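 CHO-K1 cells expressing nuclear EA and GR-ED fragments of b-gal; compounds titrated up to 46 uM final, 2 h at 37 C. GR nuclear translocation read as complemented b-gal luminescence after 1 h RT detection.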

[18] = target: Mitogen-activated protein kinase 10 (Mus musculus) (UniProt Q61831); experiment: JNK3 AlphaScreen Assay (AID 530; active means well fitted curve in either direction with a large enough effect, not every such curve was filed as active)
Outline: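 Pre-activated (IL-1β/TNFα) JNK3 in HepG2 lysates phosphorylates biotin-GST-cJun(1-79), 10 uM ATP; anti-phospho-cJun(Ser73) AlphaScreen read at room temperature, pH 7.6 Tris buffer. Compounds pre-incubated 15 min as titrations.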

[19] = target: Ubiquitin carboxyl-terminal hydrolase 1 (Homo sapiens) (UniProt O94782); experiment: Inhibitors of USP1/UAF1: Pilot qHTS (AID 504865);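 further: rhodamine fluorescence freed from ubiquitin-rhodamine substrate followed over time; top concentration of the series differs between compounds; on the % scale 0 is the no-effect control and ±100 the full control effect; nearly all actives have a fitted effect of over 35% in size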
Outline: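 In 50mM HEPES pH 7.8 containing 0.5mM EDTA, 1mM TCEP, 0.1 mg/ml BSA and 0.01% Tween-20, 1nM USP1/UAF1 is exposed to compound for 15 min, then Ub-Rho (150nM final) is added and fluorescence is read over time.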

[20] = target: Nuclear receptor subfamily 1 group I member 2 (Homo sapiens) (UniProt O75469); experiment: Dual reporter qHTS for agonist of Pregnane X Receptor (hPXR) against the NCATS DSHEA and TCM libraries: Luminescence readout (AID 1920059); further: 0% is about no effect
Outline: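 hPXR-Luc HepG2 cells, 2000/well in 5% charcoal-stripped FBS medium, attached 5 h, then exposed 24 h at 37C to compounds. Viability by CellTiter-Fluor, then luciferase luminescence with ONE-Glo.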

Sequence of Cytochrome P450 2C9 (Homo sapiens) (P11712 whole entry, looked up): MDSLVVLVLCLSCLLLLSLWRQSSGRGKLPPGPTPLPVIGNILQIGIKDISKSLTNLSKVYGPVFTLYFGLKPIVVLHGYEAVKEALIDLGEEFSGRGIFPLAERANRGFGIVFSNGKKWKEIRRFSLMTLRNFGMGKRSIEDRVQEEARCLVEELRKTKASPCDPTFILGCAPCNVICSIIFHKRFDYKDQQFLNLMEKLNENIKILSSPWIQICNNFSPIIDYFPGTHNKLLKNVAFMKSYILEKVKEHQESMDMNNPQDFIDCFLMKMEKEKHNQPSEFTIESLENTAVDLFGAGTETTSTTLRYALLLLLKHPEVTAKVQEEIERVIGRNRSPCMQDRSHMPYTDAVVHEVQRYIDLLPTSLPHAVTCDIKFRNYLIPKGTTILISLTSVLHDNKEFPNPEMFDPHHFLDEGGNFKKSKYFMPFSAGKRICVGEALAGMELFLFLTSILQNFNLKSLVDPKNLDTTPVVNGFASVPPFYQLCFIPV
Sequence of Cytochrome P450 1A2 (Homo sapiens) (P05177 whole entry, looked up): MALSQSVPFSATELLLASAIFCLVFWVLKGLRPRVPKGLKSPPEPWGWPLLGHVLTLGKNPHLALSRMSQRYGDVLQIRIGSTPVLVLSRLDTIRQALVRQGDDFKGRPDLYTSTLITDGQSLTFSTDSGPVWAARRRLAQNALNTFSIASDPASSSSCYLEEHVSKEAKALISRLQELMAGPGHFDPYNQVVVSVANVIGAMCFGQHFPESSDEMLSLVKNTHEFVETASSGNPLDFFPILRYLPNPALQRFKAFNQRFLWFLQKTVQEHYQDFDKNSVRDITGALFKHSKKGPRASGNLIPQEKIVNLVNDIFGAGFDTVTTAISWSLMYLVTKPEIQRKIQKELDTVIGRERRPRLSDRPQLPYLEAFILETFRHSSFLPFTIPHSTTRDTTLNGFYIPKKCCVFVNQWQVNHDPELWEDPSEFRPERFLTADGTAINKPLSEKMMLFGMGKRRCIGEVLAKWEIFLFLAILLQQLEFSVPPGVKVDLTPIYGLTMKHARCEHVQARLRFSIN
Sequence of Cytochrome P450 2C19 (Homo sapiens) (P33261 whole entry, looked up): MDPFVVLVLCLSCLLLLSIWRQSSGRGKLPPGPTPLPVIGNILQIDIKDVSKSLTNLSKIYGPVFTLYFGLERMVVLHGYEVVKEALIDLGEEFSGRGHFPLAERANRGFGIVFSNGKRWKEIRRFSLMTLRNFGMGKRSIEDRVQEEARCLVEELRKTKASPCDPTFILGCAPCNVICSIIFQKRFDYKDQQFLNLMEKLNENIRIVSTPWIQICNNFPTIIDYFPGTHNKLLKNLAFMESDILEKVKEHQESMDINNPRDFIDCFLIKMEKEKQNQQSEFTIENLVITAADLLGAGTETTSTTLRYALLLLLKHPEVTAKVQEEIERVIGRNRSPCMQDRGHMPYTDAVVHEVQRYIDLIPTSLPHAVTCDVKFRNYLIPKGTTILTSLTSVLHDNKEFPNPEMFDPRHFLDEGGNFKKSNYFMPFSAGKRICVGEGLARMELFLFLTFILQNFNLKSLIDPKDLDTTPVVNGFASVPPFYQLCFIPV
Sequence of Glucocorticoid receptor (Homo sapiens) (P04150 whole entry, looked up, the tested form may be a part): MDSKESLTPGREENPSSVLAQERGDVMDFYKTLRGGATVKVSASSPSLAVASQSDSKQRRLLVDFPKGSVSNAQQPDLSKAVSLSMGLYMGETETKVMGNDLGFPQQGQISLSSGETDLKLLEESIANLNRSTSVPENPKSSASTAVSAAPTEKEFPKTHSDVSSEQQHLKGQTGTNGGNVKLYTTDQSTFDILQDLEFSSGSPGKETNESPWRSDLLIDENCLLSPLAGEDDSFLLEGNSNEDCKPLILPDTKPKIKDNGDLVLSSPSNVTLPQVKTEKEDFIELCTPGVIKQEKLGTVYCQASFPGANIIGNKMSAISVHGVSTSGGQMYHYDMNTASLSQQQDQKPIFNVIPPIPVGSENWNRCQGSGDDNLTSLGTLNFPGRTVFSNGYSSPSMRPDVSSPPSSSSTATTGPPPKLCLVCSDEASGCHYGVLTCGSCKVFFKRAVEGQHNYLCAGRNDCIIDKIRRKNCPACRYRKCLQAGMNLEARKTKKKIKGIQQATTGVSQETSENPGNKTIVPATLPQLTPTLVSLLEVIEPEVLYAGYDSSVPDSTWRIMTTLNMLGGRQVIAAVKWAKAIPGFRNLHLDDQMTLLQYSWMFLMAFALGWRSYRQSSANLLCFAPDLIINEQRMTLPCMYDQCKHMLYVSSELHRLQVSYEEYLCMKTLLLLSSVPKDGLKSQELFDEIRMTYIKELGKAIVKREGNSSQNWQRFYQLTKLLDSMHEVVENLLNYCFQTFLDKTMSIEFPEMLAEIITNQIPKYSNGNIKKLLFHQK
Sequence of Cytochrome P450 3A4 (Homo sapiens) (P08684 whole entry, looked up, canonical isoform): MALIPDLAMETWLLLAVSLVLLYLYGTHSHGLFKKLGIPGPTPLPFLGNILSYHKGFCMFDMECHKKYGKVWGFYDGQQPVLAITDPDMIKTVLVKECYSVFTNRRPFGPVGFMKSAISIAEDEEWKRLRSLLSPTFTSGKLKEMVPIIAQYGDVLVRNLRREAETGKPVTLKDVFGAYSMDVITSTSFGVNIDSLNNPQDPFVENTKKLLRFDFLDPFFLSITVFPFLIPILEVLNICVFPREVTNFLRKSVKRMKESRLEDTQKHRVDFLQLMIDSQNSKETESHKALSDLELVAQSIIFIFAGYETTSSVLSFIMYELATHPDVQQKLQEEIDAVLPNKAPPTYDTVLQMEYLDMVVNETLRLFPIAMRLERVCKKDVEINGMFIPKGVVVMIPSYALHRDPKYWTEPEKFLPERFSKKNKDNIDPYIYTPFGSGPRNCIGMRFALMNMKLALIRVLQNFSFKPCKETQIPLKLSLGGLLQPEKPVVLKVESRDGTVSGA
Sequence of Nuclear receptor subfamily 1 group I member 2 (Homo sapiens) (O75469 whole entry, looked up): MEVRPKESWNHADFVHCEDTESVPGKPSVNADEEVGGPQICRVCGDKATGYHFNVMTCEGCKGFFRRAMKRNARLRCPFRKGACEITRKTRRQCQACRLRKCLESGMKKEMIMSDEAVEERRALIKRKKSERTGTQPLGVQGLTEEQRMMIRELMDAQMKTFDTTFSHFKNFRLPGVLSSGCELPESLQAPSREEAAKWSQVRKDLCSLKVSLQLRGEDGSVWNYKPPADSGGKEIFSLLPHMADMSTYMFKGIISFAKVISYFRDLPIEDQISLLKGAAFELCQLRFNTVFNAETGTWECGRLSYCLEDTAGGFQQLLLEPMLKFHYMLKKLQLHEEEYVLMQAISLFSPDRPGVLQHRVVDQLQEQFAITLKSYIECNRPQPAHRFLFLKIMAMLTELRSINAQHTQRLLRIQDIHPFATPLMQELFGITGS
Sequence of Ubiquitin carboxyl-terminal hydrolase 1 (Homo sapiens) (O94782 whole entry, looked up): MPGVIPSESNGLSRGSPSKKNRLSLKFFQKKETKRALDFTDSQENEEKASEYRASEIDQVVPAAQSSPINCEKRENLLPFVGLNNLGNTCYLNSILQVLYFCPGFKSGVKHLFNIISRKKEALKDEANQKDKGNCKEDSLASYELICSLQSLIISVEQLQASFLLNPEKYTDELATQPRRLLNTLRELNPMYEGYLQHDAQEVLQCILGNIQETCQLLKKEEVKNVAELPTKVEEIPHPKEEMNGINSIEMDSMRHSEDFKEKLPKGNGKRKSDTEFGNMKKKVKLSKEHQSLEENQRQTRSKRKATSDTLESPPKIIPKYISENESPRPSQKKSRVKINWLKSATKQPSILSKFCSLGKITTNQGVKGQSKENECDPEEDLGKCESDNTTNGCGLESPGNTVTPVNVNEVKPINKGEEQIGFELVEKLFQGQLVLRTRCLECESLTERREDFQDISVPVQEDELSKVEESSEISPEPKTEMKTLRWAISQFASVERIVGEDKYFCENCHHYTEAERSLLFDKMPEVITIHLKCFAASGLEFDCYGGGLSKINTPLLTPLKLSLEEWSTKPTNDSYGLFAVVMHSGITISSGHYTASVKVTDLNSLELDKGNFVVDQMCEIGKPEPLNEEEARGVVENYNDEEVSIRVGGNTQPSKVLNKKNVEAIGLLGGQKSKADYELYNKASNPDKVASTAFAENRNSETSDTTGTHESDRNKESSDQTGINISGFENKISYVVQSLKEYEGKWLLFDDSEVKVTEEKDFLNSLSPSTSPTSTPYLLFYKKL
Sequence of Cytochrome P450 2D6 (Homo sapiens) (P10635 whole entry, looked up): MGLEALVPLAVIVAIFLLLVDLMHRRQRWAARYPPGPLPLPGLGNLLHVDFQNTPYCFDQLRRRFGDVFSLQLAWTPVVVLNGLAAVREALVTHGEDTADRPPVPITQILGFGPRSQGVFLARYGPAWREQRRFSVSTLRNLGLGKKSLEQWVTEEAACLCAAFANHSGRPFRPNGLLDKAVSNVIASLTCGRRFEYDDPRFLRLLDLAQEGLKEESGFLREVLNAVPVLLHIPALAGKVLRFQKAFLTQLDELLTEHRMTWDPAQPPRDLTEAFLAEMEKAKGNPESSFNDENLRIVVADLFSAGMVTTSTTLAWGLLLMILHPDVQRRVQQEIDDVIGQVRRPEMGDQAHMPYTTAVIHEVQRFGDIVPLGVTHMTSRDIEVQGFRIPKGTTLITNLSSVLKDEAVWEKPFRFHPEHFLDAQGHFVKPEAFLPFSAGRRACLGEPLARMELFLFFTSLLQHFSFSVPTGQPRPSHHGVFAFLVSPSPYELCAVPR

C=C1C[C@]23CC[C@H]4[C@@](C)(CCC[C@@]4(C)C(=O)O)[C@@H]2CC[C@@]1(O[C@@H]1O[C@H](CO)[C@@H](O)[C@H](O)[C@H]1O[C@@H]1O[C@H](CO)[C@@H](O)[C@H](O)[C@H]1O)C3
inactive: outcome [1] | outcome [2] | outcome [3] | outcome [4] | Potency [5] | Potency [6] | Potency [7] | Potency [8] | outcome [9] | Potency [10] | max response [11] -1.97% | outcome [12] | outcome [13] | outcome [14]

COc1ccccc1CNc1cc(-c2cccnc2)ncn1
inactive: outcome [15] | Potency [16] > 46 µM | Potency [17] > 46 µM | Potency [18] | Potency [19]

O=C(O)c1ccccc1
inactive: Potency [18] | outcome [1] | outcome [2] | outcome [3] | outcome [4] | Potency [5] | Potency [6] | Potency [7] | Potency [8] | outcome [9] | Potency [10] | max response [11] -0.483% | outcome [12] | Potency [20] | outcome [13] | outcome [14]

COc1ccc2[nH]cc(CCNc3ncncc3-c3ccccc3C)c2c1
inactive: outcome [15] | Potency [16] > 46 µM | Potency [17] > 46 µM | Potency [18] | Potency [19]

CCCCCCCCCCCCCC(=O)O
inactive: outcome [1] | outcome [2] | outcome [3] | outcome [4] | Potency [5] | Potency [6] | Potency [8] | outcome [9] | max response [11] -1.78% | outcome [12] | outcome [13] | outcome [14]

COc1ccc2[nH]cc(CCNc3ncncc3-c3cccc(C#N)c3)c2c1
inactive: outcome [15] | Potency [16] > 46 µM | Potency [17] > 46 µM | Potency [18] | Potency [19]

OCC1=C[C@@H](O)[C@@H]2C=CO[C@@H](OC3O[C@H](CO)[C@@H](O)[C@H](O)[C@H]3O)[C@H]12 (stereo partly specified)
inactive: outcome [1] | outcome [2] | outcome [3] | outcome [4] | Potency [5] | Potency [6] | Potency [7] | Potency [8] | outcome [9] | Potency [10] | max response [11] 1.01% | outcome [12] | Potency [20] | outcome [13] | outcome [14]

COc1ccccc1CNc1ccnc(-c2cccnc2)n1
inactive: outcome [15] | Potency [16] > 46 µM | Potency [17] > 46 µM | Potency [18] | Potency [19]

CCCCCC(=O)CC
inactive: outcome [1] | outcome [2] | outcome [3] | outcome [4] | Potency [5] | Potency [6] | Potency [7] | Potency [8] | outcome [9] | Potency [10] | max response [11] -3.61% | outcome [12] | outcome [13] | outcome [14]
